Laboratory results as given in PubChem BioAssay AID493098 (Sanford-Burnham Center for Chemical Genomics, 2011).
Hit rate of the full screen: of about 340,000 compounds, about 1,700 (0.5%) were called active.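 Rule for the calls: active = compounds whose inhibition of the agonist-driven luminescence signal at 20 µM reaches about 50% (limit read from the data); inactive = the rest.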 The list comes from a sample in which actives are over-represented; it also holds similar structures and randomly drawn compounds.

biological target: C-C chemokine receptor type 6 (Homo sapiens) (UniProt P51684); assay: blockers of CCL20-driven beta-arrestin recruitment to CCR6 – cell-based, CHO-K1, luminescence, uHTS, primary screen (AID 493098); conditions: CHO-K1 CCR6 PathHunter beta-arrestin, CCL20-stimulated, at 20 µM, stronger effect = higher value;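 note: cells stimulated with CCL20 at 14 nM final; plate controls were DMSO with CCL20 for no effect and DMSO without agonist for full effect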
Sequence (P51684 whole entry, looked up): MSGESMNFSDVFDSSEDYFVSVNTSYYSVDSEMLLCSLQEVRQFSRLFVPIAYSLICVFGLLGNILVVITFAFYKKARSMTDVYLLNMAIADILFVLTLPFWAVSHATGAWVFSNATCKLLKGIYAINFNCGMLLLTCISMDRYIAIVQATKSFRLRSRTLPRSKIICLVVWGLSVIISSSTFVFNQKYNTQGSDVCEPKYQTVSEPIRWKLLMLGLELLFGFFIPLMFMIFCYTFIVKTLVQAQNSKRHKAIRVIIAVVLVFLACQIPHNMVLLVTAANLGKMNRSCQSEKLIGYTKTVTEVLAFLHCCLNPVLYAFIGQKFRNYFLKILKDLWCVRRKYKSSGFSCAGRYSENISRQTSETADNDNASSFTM

inhibition, inactive:
c1nc(COc2nsnc2N2CCOCC2)cs1 -2.16%
CCOc1cc(C(=O)OCC(=O)Nc2cccc(C)c2)ccc1OCC(=O)N1CCOCC1 1.35%
COc1ccc(S(=O)(=O)NC(C)C(=O)Nc2cccc([N+](=O)[O-])c2)cc1 (configuration not stated) 7.92%
COc1ccc(OC)c(CCNC(=O)c2nn(C)c3c2CS(=O)(=O)c2ccccc2-3)c1 9.14%
CCN1CCN(C(=O)CSc2ccc(C)cc2)CC1 6.4%
CN(CC(=O)Nc1cccc(F)c1)C(=O)C1CSC2(C)CCC(=O)N12 (configuration not stated) 9.77%
Cc1cc(C(=O)N2CCC(C(=O)O)CC2)c(C(F)(F)F)o1 4.3%
COc1cc(OC)cc(-c2cc3nc(C4CCN(C(=O)OC(C)(C)C)CC4)cc(=O)n3[nH]2)c1 -12.3%
COc1cc(NS(=O)(=O)c2ccc3ccccc3c2)c2ncccc2c1 13.2%
O=c1[nH]c(CN2CCN(S(=O)(=O)c3ccc4c(c3)OCCO4)CC2)nc2sc3c(c12)CCCC3 10.3%
O=C1c2cccnc2C(Nc2ccc(S(=O)(=O)N3CCCCCC3)cc2)N1Cc1ccccc1 (configuration not stated) 5.72%
O=c1onc(-c2cccs2)n1Cc1ccccc1 2.59%
COc1ccccc1C1SCCN1C(=O)c1ccc([N+](=O)[O-])cc1 (configuration not stated) -4.39%
O=C(CCc1ccccc1)NNC(=O)COc1ccc(Cl)cc1 7.8%
CC(C)N(Cc1ccccc1)C(=S)Nc1ccc(OC(F)F)cc1 18.4%
O=C(Cc1c(Cl)cccc1Cl)NC1CC1 -1.28%
COc1ccc(NC(=O)CCCC(=O)c2ccccc2)cc1 -6.21%
Cc1cnc(C(=O)N2CCCC(C(=O)c3ccc(C(F)(F)F)cc3)C2)cn1 (configuration not stated) 15.2%
Cc1c(NC(=O)CSc2nnc(-c3cccnc3)n2N)c(=O)n(-c2ccccc2)n1C 5.23%
CCOc1ccccc1NC(=O)COc1ccc(S(=O)(=O)N2CCCC2)cc1 17.1%
Cc1nn(C(C)CC(=O)O)c(C)c1C (configuration not stated) -5.98%
Cc1oc2c(c1C(=O)N1CCOCC1)C(=O)c1ccccc1C2=O -12.2%
O=C(CN1CCN(C(=S)NC2CCCC2)CC1)Nc1ccc(Oc2ccccc2)cc1 10.7%
Cc1nc2nc(SCC(=O)Nc3cccc(F)c3)[nH]c2cc1Br -8.14%
Cc1cc(C)nc(SCc2ccccc2C#N)n1 -11.7%
CN(C)/C=C(/C(=O)c1ccc(Cl)c(Cl)c1)c1nnnn1-c1ccccc1 3.92%
O=C(CSc1ccc2nnc(-c3ccccc3)n2n1)N1CCCc2ccccc21 -9.56%
COC(=O)c1cccc(N(C(=O)CNC(=O)c2cccs2)C(C(=O)NCC2CCCO2)c2ccc(OC)c(OC)c2)c1 (configuration not stated) -0.67%
CC(OC(=O)CN1C(=O)c2ccccc2C1=O)C(=O)c1ccccc1 (configuration not stated) 6.02%
O=C(NC1CC1)C(Cc1ccccc1)NS(=O)(=O)c1ccccc1F (configuration not stated) 6.69%
Cc1nc2cc(C(F)(F)F)ccc2n1CCNc1nc(-c2cc(Cl)c(N)c(Cl)c2)cs1 6.34%
CN(C(=O)CSc1nnc(Nc2ccccc2)s1)C1CCS(=O)(=O)C1 (configuration not stated) 4%
NC(=O)C1(Nc2ccc([N+](=O)[O-])cc2)CCCC1 4.74%
O=C(N/N=C/c1cc([N+](=O)[O-])ccc1O)/C(=C\c1cccs1)NC(=O)c1ccccc1 34.4%
O=C(COc1ncnc2ccccc12)NC(=O)NCc1ccccc1 3.38%
O=C(CCC1CCN(C(=O)c2cccc(Cl)c2F)CC1)Nc1ccccc1 20.2%
CCC(=O)Nc1nc(C)c(C(=O)Nc2cccc(Cl)c2)s1 5.65%
COc1ccc(C(=O)NC(=S)NNC(=O)c2c(-c3ccccc3)noc2C)cc1 32.9%
COc1ccc2oc(=O)cc(-c3cc4ccccc4o3)c2c1 10.7%
Cc1cc(C)cc(OCC(=O)NNC(=O)CCN2C(=O)c3ccccc3C2=O)c1 10.7%
O=C1C=C(NS(=O)(=O)c2ccccc2)C(=O)c2ccccc21 29.7%
Cc1cccc(NC(=O)Cc2ccc(Br)cc2)n1 13.2%
Cc1ccc(/C([O-])=C(/C(=S)NCc2ccco2)[n+]2ccccc2)cc1[N+](=O)[O-] 14.2%
Cc1c(Cl)cccc1NC(=O)CSc1ccc(-c2cccnc2)nn1 12.9%
O=C(C1CC1)N1N=C(c2ccc(Br)cc2)CC1(O)C(F)(F)F (configuration not stated) 2.39%
O=C(NC(Nc1nc2ccc([N+](=O)[O-])cc2s1)(C(F)(F)F)C(F)(F)F)c1ccccc1 34.6%
O=C(O)c1ccc(NN=CC2=C(N3CCOCC3)/C(=C/c3ccccc3)CC2)cc1 -7.52%
Cc1cc(Cl)c(S(=O)(=O)NCc2cccnc2)cc1OCC(N)=O -11.7%
CCOC(=O)NC(C(F)(F)F)(C(F)(F)F)P(=O)(c1ccccc1)c1ccccc1 11.6%
Cc1ccccc1CSCCNC(=O)c1ccc(N(C)S(=O)(=O)c2ccccc2)cc1 32.2%

inhibition, active:
Nc1ccccc1SC(C[N+](=O)[O-])c1ccccc1 (configuration not stated) 62.7%
COC(=O)C1NN=C(C(=O)c2ccc(Br)cc2)C1c1cccc(Br)c1 (configuration not stated) 52.8%
O=C1Nc2ccc(Br)cc2/C1=N/N=C/C1=C(N2CCOCC2)C(=C\c2ccccc2)/CC1 55.1%
COc1ccc(-c2csc(Cc3nc(O)cs3)n2)cc1 68.3%
O=c1ccc2c(-c3ccccc3S(=O)(=O)O)c3ccc(O)c(O)c3oc-2c1O 64.6%
Oc1ccc2ccccc2c1N=Nc1nccs1 94.3%
O=C(c1ccc(Cl)cc1)N1N=C(c2ccccn2)CC1(O)C(F)(F)F (configuration not stated) 57.1%
COc1ccc(CS(=O)/C(Cl)=C(/Cl)C(=O)Nc2ccc(OC)nc2)cc1 (configuration not stated) 95.4%
COC(=O)/C=C\C(=O)Nc1cccc([N+](=O)[O-])c1 106%
COc1cc(/C=C2/SC(=S)N(Cc3ccccc3)C2=O)cc(OC)c1O 52.9%
COC(=O)Cc1c(-c2[nH]c3ccccc3c2CC(=O)OC)[nH]c2ccccc12 85.9%
Cc1cccc(NC(=O)c2nc(S(=O)(=O)Cc3ccccc3)ncc2Cl)c1 82%
